Measurements reported in PubChem BioAssay (NCI).
About 79,000 compounds went through this panel and 15% of them were active in at least one assay; those are over-represented in the sample as a whole. Activity calls are given as the source filed them. No stated cut-off is given here; in the data, active means growth inhibition above about 70%; inactive means the rest. Where a SMILES comes first, the peptide text is derived from it. The star is where a group is joined. Boc = CC(C)(C)OC(=O)*; OBn = c1ccc(CO*)cc1

Columns and labels:
[1] = NCI Yeast Anticancer Drug Screen. Data for the rad50 strain (AID 155);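 further: 0% = growth of vehicle-only cultures of the same strain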; settings: S. cerevisiae rad50 strain growth inhibition; at 50.0 µM; stronger effect = higher value
How it was run: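 Cells are treated with compound, grown, and their growth is then scored against vehicle-only cultures of the same repair-deficient yeast strain.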

[2] = NCI Yeast Anticancer Drug Screen. Data for the mec2-1 strain (AID 157); settings: S. cerevisiae mec2-1 strain, at 50.0 µM, stronger effect = higher value
How it was run: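 Vehicle-treated cultures served as reference for growth inhibition of compound-exposed mec2-1 yeast.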

[3] = NCI Yeast Anticancer Drug Screen. Data for the sgs1 mgt1 strain (AID 161);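 further: 0% = growth of cultures given vehicle only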; settings: S. cerevisiae sgs1 mgt1 strain, at 50.0 µM, stronger effect = higher value
How it was run: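 Inhibition of yeast growth, normalised to vehicle-treated controls, is reported for a strain bearing genetic alterations in DNA damage repair.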

[4] = NCI Yeast Anticancer Drug Screen. Data for the cln2 rad14 strain (AID 165);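 further: 0% = growth equal to vehicle treated cultures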; settings: S. cerevisiae cln2 rad14 strain, at 50.0 µM, stronger effect = higher value
How it was run: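 Each compound was tested on cln2 rad14 yeast. Inhibition of growth was calculated against vehicle-exposed controls.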

[5] = NCI Yeast Anticancer Drug Screen. Data for the bub3 strain (AID 167); settings: S. cerevisiae bub3 mutant strain, at 50.0 µM, stronger effect = higher value
How it was run: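 Part of a panel of yeast mutants defective in DNA damage repair or cell cycle regulation. Each strain is grown with compound, and inhibition is calculated relative to solvent-treated cultures.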

[6] = NCI Yeast Anticancer Drug Screen. Data for the mlh1 rad18 strain (AID 175); settings: S. cerevisiae mlh1 rad18 strain growth inhibition; at 50.0 µM; stronger effect = higher value
How it was run: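 Vehicle-treated cultures served as the reference for growth inhibition in a yeast strain carrying DNA damage repair alterations exposed to each compound.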

Measured: growth inhibition

COc1ccc(C2=CCCCc3cc(O)c(OC)cc32)cc1
active: [1] 93.9% | [2] 96.7% | [3] 97.2% | [4] 79.8% | [5] 98.1% | [6] 97.2%

CCCCCCCCCCCCNC(C)C1=C(O)c2ccccc2C(=O)C1=O (stereo unspecified)
inactive: [1] 52.6% | [2] 20.3% | [3] 50% | [4] 25.9% | [5] 15% | [6] 44.9%

O=C(O)C1C(C2c3ccc(O)cc3Oc3cc(O)ccc32)C2(Cl)C(Cl)=C(Cl)C1(Cl)C2(Cl)Cl (stereo unspecified)
active: [1] 95.3% | [2] 94.4% | [3] 96.8% | [5] 81.6% | [6] 95.3%
inactive: [4] 69.2%

CCCCNCCCC(C(=O)O)c1ccccc1 (stereo unspecified)
inactive: [1] 2.1% | [2] -3.4% | [3] 3.8% | [4] -10.3% | [5] -35.2% | [6] 6.75%

NC(Cc1ccccc1)C(=O)NCC(=O)NC(Cc1ccccc1)C(=O)NCC(=O)O (stereo unspecified) (H-FGFG-OH; configuration not given here)
inactive: [1] -4.35% | [2] -4.15% | [3] -7.95% | [4] -36.4% | [5] -4.7% | [6] 4.2%

NC(=O)N/N=C1\CCc2ccccc2C1
inactive: [1] 12.8% | [2] -12.3% | [3] -25.8% | [4] 22.4% | [5] -42.3% | [6] -2.8%

Cn1ncc2c(Nc3cc(Cl)ccc3Cl)ncnc21
inactive: [1] -3.05% | [2] -1.9% | [3] 4.35% | [4] -52.8% | [5] 3.7% | [6] -1.95%

O=S(=O)(O)c1ccc2c(N=Nc3cccc4ccccc34)c(O)c(S(=O)(=O)O)cc2c1
inactive: [1] -2.35% | [2] 4.9% | [3] -21.3% | [4] 41.2% | [5] -17.8% | [6] 23.1%

C#CCN(CC#C)C(=O)Nc1ccc(Cl)cc1
inactive: [1] -33.5% | [2] -21.4% | [3] -11.2% | [4] -47% | [5] -16.2% | [6] 3.45%

CCOC(=O)C(=CN(C)c1ccc(C)cc1)C(=O)OCC
inactive: [1] 20.4% | [2] 2.65% | [3] 8.2% | [4] 9.7% | [5] 25.6% | [6] 8.9%

Cc1ccc(NC=O)cc1NC=O
inactive: [1] 37.6% | [2] -1.4% | [3] 9.5% | [4] -27.1% | [5] 4.2% | [6] 15.9%

CCOc1cc(/C=C2\N=C(c3ccccc3)OC2=O)ccc1O
inactive: [1] 5% | [2] 1.2% | [3] 2.6% | [4] -50.8% | [5] -12.8% | [6] -2.75%

CC12CCC(CC1C(=O)O)C2 (stereo unspecified)
inactive: [1] 19.4% | [2] 16.3% | [3] 24.9% | [4] 22.1% | [5] 9.75% | [6] 15.3%

O=C(Nc1ccccc1)c1cccnc1
inactive: [1] -4% | [2] -18.4% | [3] -0.2% | [4] -13.9% | [5] -2.75% | [6] -2.65%

COc1cc(OC)c(OC)cc1/C=C/c1cc[n+](C)c2ccccc12
inactive: [1] 9.1% | [2] -6.35% | [3] 11.6% | [4] -0.8% | [5] 4.95% | [6] 8.05%

COC(=O)c1ccccc1-c1ccccc1[N+](=O)[O-]
inactive: [1] 3.15% | [2] -1.75% | [3] 2.5% | [4] 2.6% | [5] -7.35% | [6] -3%

O=C(O)c1ccc(Cl)cc1CC(Cl)(Cl)Cl
inactive: [1] 3.55% | [2] 25.5% | [3] 15.1% | [4] 24.5% | [5] 21.1% | [6] 17.1%

O=C(c1ccccc1)C12CCCC(CC1)C2 (stereo unspecified)
inactive: [1] 0.15% | [2] -19.9% | [3] -2.2% | [4] -37.5% | [5] -9.6% | [6] 0.65%

CC1CN=C(N(Cc2ccccc2)C(=O)Nc2ccc(Cl)c(Cl)c2)S1 (stereo unspecified)
inactive: [1] -4.25% | [2] 27.9% | [3] -0.35% | [4] 26.7% | [5] -0.65% | [6] 0.35%

COC(=O)C(Cc1ccccc1)NCCN (stereo unspecified)
inactive: [1] -0.1% | [2] 7.4% | [3] -3.9% | [4] -17% | [5] -5.95% | [6] 2.1%

CN=C1CC2CCCC1C2 (stereo unspecified)
inactive: [1] -15.7% | [2] 0.85% | [3] -5.8% | [4] -6.1% | [5] -7.95% | [6] -15.4%

COc1cc(CCCCC(=O)O)ccc1OC(=O)c1ccccc1
inactive: [1] -15.6% | [2] -4.85% | [3] 1.85% | [4] 2.05% | [5] -6.3% | [6] -5.1%

[CH3][Ga]([CH3])[O]c1ccccc1C=O
inactive: [1] -3.6% | [2] -17.6% | [3] -10.8% | [4] -80.7% | [5] -30.3% | [6] -21.4%

CC(NC(=O)C(NC(=O)OC(C)(C)C)C(C)C)C(=O)N1CCCC1C(=O)NCC(=O)NC(C(=O)NCC(=O)OCc1ccccc1)C(C)C (stereo unspecified) (Boc-VAPGVG-OBn; configuration not given here)
inactive: [1] -30.1% | [2] -33.4% | [3] -20.9% | [4] 6.85% | [5] -18.9% | [6] -48.4%

NCS(=O)(=O)O
inactive: [1] -12.8% | [2] -23.1% | [3] -18.9% | [4] 9.5% | [5] -24.2% | [6] -26.1%

CCN(CC)CC(O)Cn1cnc2c(=S)nc[nH]c21 (stereo unspecified)
inactive: [1] 8.7% | [2] -4.05% | [3] -3.45% | [4] 4.9% | [5] 1.45% | [6] -4.45%

COc1c(NC(=O)Nc2ccc(SC)cc2)cccc1[N+](=O)[O-]
inactive: [1] 2.35% | [2] 15.6% | [3] 23.6% | [4] 5.1% | [5] 41.3% | [6] 9.65%

CCOC(=O)N1OC2C=CC1CC2 (stereo unspecified)
inactive: [1] -7.45% | [2] -9.45% | [3] -12.1% | [4] 11.8% | [5] 3.45% | [6] 15.1%

CCOC1CCC=CO1 (stereo unspecified)
inactive: [1] -9.65% | [2] 3.7% | [3] 39% | [4] 28.7% | [5] -21.9% | [6] 39.6%

CC(=O)OC1CCC2(C)C(CCC3C2CCC2(C)C3CCC2C(C)(C)O)C1 (stereo unspecified)
inactive: [1] -2.2% | [2] 0.3% | [3] -16.4% | [4] -9.15% | [5] -2.45% | [6] 20.6%

O=c1c2c(-c3ccccc3)onc2n(-c2ccccc2)c(=O)n1-c1ccccc1
inactive: [1] -20.4% | [2] 4.5% | [3] 13.2% | [4] -10.6% | [5] -4.2% | [6] 36.5%

CC(=O)NNc1nc(C)c(C(/C=C/c2ccc([N+](=O)[O-])cc2)=N/N)s1
inactive: [1] 22.4% | [2] 9.2% | [3] 3.85% | [4] 17.4% | [5] -0.4% | [6] -12.4%

O=[N+]([O-])c1ccc(N=Nc2ccc(O)c3c(O)cc(S(=O)(=O)O)cc23)cc1S(=O)(=O)O
inactive: [1] 30.6% | [2] 9% | [3] 6.85% | [4] -24.8% | [5] -11.4% | [6] 50.1%

CC(=O)c1ccc(C(=O)O)cc1
inactive: [1] 13.7% | [2] -11.6% | [3] 2.45% | [4] -0.15% | [5] -4.3% | [6] 6.15%

CC(=O)Oc1c(C(C)(C)C)cc([N+](=O)[O-])c(C)c1[N+](=O)[O-]
active: [1] 97% | [2] 97.3% | [3] 94.9% | [4] 74.2% | [5] 94% | [6] 95.2%

Cc1cc(C)c(C(=O)/C(O)=C/c2ccccc2)c(C)c1
inactive: [1] -13.7% | [2] -7.7% | [3] 1.2% | [4] 9.95% | [5] -45.5% | [6] -14.2%

O=C1c2ccccc2C(=O)N1/N=N/N1C(=O)c2ccccc2C1=O
active: [1] 97.5% | [2] 97.7% | [3] 98.1% | [4] 96.1% | [5] 98.6% | [6] 97%

CC1(C)OC(C2SCCS2)C2OC(=O)C(O[Si](C)(C)C(C)(C)C)C2O1 (stereo unspecified)
inactive: [1] 18.2% | [2] 16.2% | [3] 2.75% | [4] 0.9% | [5] -2.6% | [6] -1.5%

C/C(CCc1ccccc1Br)=N/NC(N)=O
inactive: [1] -11.1% | [2] -0.9% | [3] -8.55% | [4] -34.4% | [5] 2.6% | [6] -11.3%

NNC(=O)c1cccc(C(=O)NN)n1
inactive: [1] 6.25% | [2] 4.9% | [3] 8.55% | [4] 5.85% | [5] 31.1% | [6] 15.1%

CCCCCCC(=O)c1ccc2ccccc2c1O
inactive: [1] 1.6% | [2] -14.8% | [3] 0.55% | [4] -23.9% | [5] 8.8% | [6] -2.55%
